GC-B act = GC-B (human) receptor activation; P20594; HEK293-GC-B cells, CNP EC30, cGMP TR-FRET; 0% at EC30 CNP, 100% saturating CNP; activation, % at 10 µM; 370,000 tested, 0.11% active;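 active = activation at 10 µM reaching about 35% in either raw or pattern-adjusted values, limit read from the data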
NOD2 RIPK2 PPI = inhibitors of human NOD2-RIPK2 interaction; inhibition, % at 4.98 µM; CHO BLA complementation NOD2-RIPK2, CCF4 ratio; 360,000 tested, 0.38% active; O43353; AID 624267; in the data active = inhibition above about 21%;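 note: 0% = vehicle only and 100% = reference blocker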
TLR9-MyD88 inh = blocks human TLR9 binding to MyD88; Q9NR96+Q99836; CHO BLA complementation TLR9-MyD88, CCF4 FRET ratio; inhibition, % at 4.98 µM; 340,000 tested, 0.21% active;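 active = inhibition above the mean over all tested compounds plus 3 SD, cut at about 21% in these data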;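 note: 0% = DMSO only wells and 100% = clavulanate BLA inhibitor control wells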
NPR1 activator = GC-A (human) enzyme activation; P16066; HEK293 GC-A cells, cGMP TR-FRET, EC30 ANP; 0% at EC30 ANP, 100% saturating ANP; activation, % at 10 µM; 370,000 tested, 0.14% active; AID 1671463; in the data active = activation above about 40%
Target sequence (P16066 whole entry, looked up): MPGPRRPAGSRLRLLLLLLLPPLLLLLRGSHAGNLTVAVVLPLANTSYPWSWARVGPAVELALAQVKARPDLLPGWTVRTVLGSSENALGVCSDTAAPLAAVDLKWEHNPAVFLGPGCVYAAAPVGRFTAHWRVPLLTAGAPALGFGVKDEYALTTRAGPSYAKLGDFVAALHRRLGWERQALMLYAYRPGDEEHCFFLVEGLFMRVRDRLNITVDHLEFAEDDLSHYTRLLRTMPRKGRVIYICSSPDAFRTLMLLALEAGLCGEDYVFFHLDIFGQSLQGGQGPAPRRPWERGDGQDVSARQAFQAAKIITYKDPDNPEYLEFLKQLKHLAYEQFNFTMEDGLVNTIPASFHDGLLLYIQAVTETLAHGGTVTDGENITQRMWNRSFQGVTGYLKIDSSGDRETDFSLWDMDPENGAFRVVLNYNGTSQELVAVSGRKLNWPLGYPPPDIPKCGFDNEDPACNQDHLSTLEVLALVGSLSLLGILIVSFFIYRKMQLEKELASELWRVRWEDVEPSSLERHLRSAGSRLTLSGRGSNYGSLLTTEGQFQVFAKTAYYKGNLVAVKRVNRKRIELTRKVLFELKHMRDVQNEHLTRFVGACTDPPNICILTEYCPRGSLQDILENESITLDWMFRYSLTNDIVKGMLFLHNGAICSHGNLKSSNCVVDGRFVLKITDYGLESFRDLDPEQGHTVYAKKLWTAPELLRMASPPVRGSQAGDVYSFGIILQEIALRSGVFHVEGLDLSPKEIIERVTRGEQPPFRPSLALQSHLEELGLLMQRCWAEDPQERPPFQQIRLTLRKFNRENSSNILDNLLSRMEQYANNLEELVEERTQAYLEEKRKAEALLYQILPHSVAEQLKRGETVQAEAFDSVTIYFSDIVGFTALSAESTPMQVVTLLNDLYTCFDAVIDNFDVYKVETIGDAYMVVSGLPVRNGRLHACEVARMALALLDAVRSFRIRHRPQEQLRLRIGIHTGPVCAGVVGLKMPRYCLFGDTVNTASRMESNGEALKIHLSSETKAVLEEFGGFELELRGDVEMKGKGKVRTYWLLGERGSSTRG
TLR4-MyD88 BLA = TLR4-MyD88 interaction inhibition in cells; O00206+Q99836; HeLa CL3-4 TLR4/MyD88 BLA complementation, FRET ratio; inhibition, % at 8.4 µM; 200,000 tested, 0.18% active; in the data active = inhibition above about 25%;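 note: 0% = vehicle and 100% = reference inhibitor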
Neddyl block = blocks human cullin neddylation | P61081+Q13564 | AID 651699 | TR-FRET cullin neddylation, biochemical | inhibition, % at 25 µM | 360,000 tested, 0.58% active; in the data active = inhibition above about 36%
Neddyl conf = cullin neddylation inhibition, confirmation; shares compounds with Neddyl block; TR-FRET cullin neddylation biochemical assay; calls only at 25 µM; 1,800 tested, 13% active; AID 652217; in the data active = inhibition above about 40%;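 note: neddylation substrate is the cullin 1 ring ligase complex with SKP2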
* hit, by the source's call; i = inactive; nt = no result shown; + = active, no number. In the library only some 1.2% were active in any assay of this set; here they are far more common.

SMILES | GC-B act | NOD2 RIPK2 PPI | TLR9-MyD88 inh | NPR1 activator | TLR4-MyD88 BLA | Neddyl block | Neddyl conf
O=C1c2ccccc2C(=O)N1OS(=O)(=O)c1ccccc1 | nt | nt | nt | nt | 0 | nt | nt
O=c1cc(-c2ccccc2Cl)oc2cc(O)cc(O)c12 | 6 | -10 | 8 | -1 | 10 | -16 | nt
CN(C)C=Nc1nc2c(Br)ccc(Br)c2cc1C(=O)NCC(C)(C)C | -8 | nt | nt | 48* | nt | nt | nt
Cc1cccc(-c2cccc3c4c([nH]c23)[C@@H]2C[C@H](N(C)C(=S)Nc3ccc(C#N)cc3)[C@H]([C@H](C)O)CN2CC4)c1 | 2 | nt | nt | 2 | nt | nt | nt
CCOC(=O)CC(=O)CSc1ccc2nnc(-c3ccc(F)cc3)n2n1 | 2 | -4 | -10 | 2 | -5 | 40* | nt
CCc1nccn1CCC(=O)N1CCc2c([nH]c3ccccc23)C1CC(C)C (configuration not stated) | 8 | -3 | 3 | -10 | nt | 13 | nt
Cn1cc(S(=O)(=O)N2CCCC2)cc1C(=O)NCc1ccccc1Cl | 2 | -1 | 4 | -1 | nt | 6 | nt
Cn1c(SCc2ccc(Cl)cc2)nnc1-c1ccc2nonc2c1 | -4 | -10 | -5 | -2 | nt | 42* | i
N#Cc1ccc2[nH]c(CO)c(-c3ccccc3)c2c1 | 3 | -5 | -1 | -5 | nt | 31* | i
Nc1c(C(=O)Nc2ccc3c(c2)OCCO3)nnn1Cc1ccc(F)cc1 | -4 | -8 | -3 | -2 | nt | 50* | i
CCOc1ccc(-c2nc(C#N)c(N3CCN(C)CC3)o2)cc1 | 2 | -8 | -1 | 1 | -11 | nt | nt
COc1cc2[nH]c(=S)n(C3CCCC3)c(=O)c2cc1OC | -4 | -4 | -6 | -5 | 1 | 0 | nt
Cc1nc2cc(F)ccc2n1C1CCN(C(=O)c2c(F)cccc2F)CC1 | -13 | 0 | -4 | -9 | 6 | 45* | i
Cc1ccc2nc(-c3ccccn3)c(N)n2c1 | 1 | 6 | nt | -9 | nt | 3 | nt
CCOC(=O)CNC(=O)c1sc(NC(=O)c2cccc(F)c2)nc1C | 1 | 2 | 13 | 1 | 1 | 13 | nt
CC(C)(C)NC(=O)c1cc(-c2ccc3c(c2)OCO3)nc2ccccc12 | 2 | 4 | 13 | 1 | nt | 46* | i
CNc1cncc(-c2ccc(F)cc2F)n1 | -3 | 10 | nt | 11 | nt | nt | nt
CN1OC[C@@H]2CN[C@H](c3cccc(Oc4ccccc4)c3)C[C@@H]21 | -2 | 5 | 3 | 0 | nt | 3 | nt
COc1cc2c(cc1OC)-c1cc(NCc3ccccn3)nc(=O)n1CC2 | 1 | 0 | 1 | 5 | 1 | 39* | +
COc1cc(Cl)nn(-c2ccccc2)c1=O | -1 | -4 | 12 | -1 | -11 | -3 | nt
COc1ccc(Cl)c2sc(N(CCN(C)C)C(=O)CCS(=O)(=O)c3ccc(C)cc3)nc12 | -11 | -9 | -7 | -12 | nt | -1 | nt
Cc1cccc(C)c1NC(=O)C(CCc1ccccc1)n1c(=O)c(-c2ccccc2)nc2ccccc21 (configuration not stated) | 3 | 11 | nt | 3 | nt | 33 | nt
O=C(N/N=C/c1c(O)n(-c2ccccc2Cl)c(=O)c2ccccc12)c1cccnc1 | -2 | 15 | 16 | 2 | 17 | 29 | nt
Cc1ccc(C(=O)N/C(=C/c2ccc(-c3ccc(Br)cc3)o2)C(=O)NC2CCS(=O)(=O)C2)cc1 (configuration not stated) | -2 | -12 | 4 | -2 | -17 | 48* | i
CCOC(=O)c1cc2c(=O)n3ccccc3nc2n(CCOC)c1=NC(=O)c1ccncc1 | -4 | -5 | -14 | 5 | -9 | 63* | +
SMILES | GC-B act | NOD2 RIPK2 PPI | TLR9-MyD88 inh | NPR1 activator | TLR4-MyD88 BLA | Neddyl block | Neddyl conf
CC(=O)c1ccc(-c2ccc(C(=O)N(C)Cc3nc4ccccc4c(=O)[nH]3)o2)cc1 | 1 | 7 | 3 | 0 | nt | 73* | nt
CCn1cnc2c1c(=O)n(CC(=O)OC)c(=O)n2Cc1ccccc1 | 12 | -3 | 3 | 4 | nt | 0 | nt
O=C(O)Cn1nc2c3c(cccc3c1=O)-c1ccccc1-2 | 1 | 1 | -1 | 2 | nt | 54* | i
CCOC(=O)[C@]12CCCCC/C=C\1N(CCc1ccc(Cl)cc1)C(=O)[C@H]2CC(=O)NCc1cccc(C(F)(F)F)c1 | 0 | nt | nt | 0 | nt | nt | nt
O=C(COC(=O)Cc1ccc(Cl)cc1)NCc1ccc2c(c1)OCO2 | 0 | -2 | -11 | -2 | nt | 15 | nt
CCC(=O)Nc1cc2c(C)cc(=O)oc2cc1C | 6 | 0 | 4 | 3 | 2 | 50* | nt
O=C(NCc1ccccc1Cl)c1cnn2cccnc12 | 2 | 7 | 2 | 2 | -2 | 39* | i
O=C(N/N=C/c1ccccc1F)c1cc2c(ccc3ccccc32)o1 | 0 | -12 | -8 | 0 | nt | nt | nt
O=C(NN1C(=O)c2ccccc2NC1c1ccco1)c1ccccc1 (configuration not stated) | 5 | -6 | 1 | 1 | -2 | 30 | nt
CCc1ccc(-c2ccc3nnc(SCC(N)=O)n3n2)cc1 | 2 | -4 | 4 | 4 | nt | 44* | i
Clc1ccc2[nH]c3c(NCCCN4CCOCC4)ncnc3c2c1 | 4 | -22 | -3 | 0 | 21 | 38* | i
COc1cc(CNc2ccc(N3CCOCC3)c(C(=O)O)c2)ccc1OCC(N)=O | -1 | 0 | -9 | 4 | 13 | 42* | i
CN(C)CCC(=O)c1ccc2c(c1)OCO2 | -14 | 1 | 7 | 20 | -6 | 0 | nt
CCOC(=O)CSc1cc(-c2ccccc2)nc2ncnn12 | 42* | -3 | 3 | 36 | nt | -23 | nt
O=C(O)CCc1ccc(-c2ccc(F)cc2)n1CC(=O)O | 1 | -12 | -10 | 7 | 7 | 18 | nt
O=C(CSc1nncn1-c1ccccc1F)NC1CC1 | -1 | -14 | -11 | -2 | nt | 3 | nt
CCCC[C@@H]1C(=O)N2N=Cc3cc4ccccc4cc3[C@H]2N2N=Cc3cc4ccccc4cc3[C@@H]12 | 10 | nt | nt | -1 | nt | nt | nt

Screens from PubChem.
